Laboratory results from PubChem BioAssay AID1345083 (National Center for Advancing Translational Sciences (NCATS), 2018).
Hit rate of the full screen: of about 94,000 compounds, about 6,200 (6.6%) were called active. Roughly 31% stayed inconclusive and do not appear here. The call rests on the fitted dose curve; in most records, active means well fitted inhibition curve with a large enough effect; inconclusive means small, poorly fitted or top-dose-only effect; inactive means flat fitted curve, though single readings scatter. Shown is part of a subset that was picked to be rich in actives. A call without a number means that no potency is given here.

Assay: Cytotoxic Profiling in HEK 293 Cell Line of Diverse Libraries Using Quantitative High-Throughput Screening; further: nearly all actives have a fitted effect of over 60% in size
Settings: HEK 293 viability, ATP luminescence (CellTiter-Glo), 48-72 h; series mostly up to 115 µM
Method in brief: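 Luminescence from cellular ATP, measured with CellTiter-Glo, indicates HEK 293 viability. Cells plated at 250 cells/well are treated with compound for 48 or 72 hr at 37 degree Celsius before reagent addition.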
Potency means the concentration at half of the fitted maximal effect.

| Compound | Potency |
| --- | --- |
| O=C(NC1CC1)c1ccc(N2CC3CC(C2)[C@H]2CCCC(=O)N2C3)nc1 (stereo partly specified) | inactive |
| CN(C)C(=O)c1n[nH]c2c1CN(C(=O)c1ccccc1Br)CC2 | inactive |
| O=C1CCCCC(CNC(=O)c2ccoc2)N1 (stereo unspecified) | inactive |
| COc1ccc(Nc2cc3c(nc2-c2ccccc2)nc(C(=O)NCCN(C)C)n3C)cn1 | inactive |
| Cc1ccc(OCC(=O)NCc2cccnc2N2CCOCC2)cc1 | inactive |
| COCCCN(CCC(=O)NCc1ccc(F)cc1)C(=O)c1cc(C)oc1C | inactive |
| COCCn1c(C)cnc1CC1CCN(C(=O)c2ccc(OC)cc2OC)CC1 | inactive |
| COc1ccc(-n2nc(C3CCN(C(=O)c4ccc(Cl)nc4)CC3)[nH]c2=O)cc1 | inactive |
| Cc1ccc(CN2CCOCCNC(=O)CC2)o1 | inactive |
| CC(C)C[C@@H]1N[C@H](C(=O)NCc2ccc(F)cc2)Cc2cn(C)c3cccc1c23 | 70.8 µM (active) |
| O=C(c1ccccc1Cl)N1CCCN(c2cc(-c3ccc(F)cc3)[nH]n2)CC1 | 44.7 µM (active) |
| O=C(NC1CC1)c1ccc(CC2CCN(C(=O)C3CCOC3)CC2)cc1 (stereo unspecified) | inactive |
| CN(CCNC(=O)C1CCCN(S(C)(=O)=O)CCC(=O)NCC1)C1CCCCC1 (stereo unspecified) | inactive |
| COCc1nc(-c2ccc(NC(=O)Cn3nc4c(cc3=O)CCCC4)cc2)n[nH]1 | inactive |
| CCn1cnnc1CC1CCN(C(=O)C2CCN(Cc3nc(-c4cccc(C)c4)oc3C)CC2)CC1 | inactive |
| O=c1[nH]c(-c2ccncc2)nc2c1CCN(S(=O)(=O)N1CCCC1)C2 | inactive |
| Cn1cc(CN2CCN(Cc3ccccc3)CC2)ccc1=O | inactive |
| O=C1NCCCCCCN(C(=O)Cc2cccnc2)[C@@H]2C[C@@H](c3nc(-c4cnccn4)no3)C[C@H]12 | inactive |
| COc1ncc(CN2CCc3ncc(C(=O)Nc4ccccc4)n3CC2)cn1 | inactive |
| COc1ccc(CCC(=O)N2CCCC(n3c(C)cnc3C3CCOCC3)C2)cc1 (stereo unspecified) | inactive |
| Clc1ccc(-c2nnc3n2CCN(Cc2cccnc2)C3)cc1 | inactive |

| Compound | Potency |
| --- | --- |
| CCN(CC)CC(=O)N1CCC(Oc2ccccc2C)(C(=O)O)CC1 | inactive |
| Cc1ccc(CNC(=O)N2CCC3(CC2)CC(N(C2CC2)S(C)(=O)=O)CCO3)cc1 (stereo unspecified) | inactive |
| CNc1ncc(C(=O)N[C@@H]2COCC[C@@H]2OCc2c(C)noc2C)cn1 | inactive |
| Cc1cc(C(=O)N2CCCC(Cc3noc(-c4cccnc4)n3)C2)nn1C (stereo unspecified) | inactive |
| CC(=O)c1c(C)nn(CC(=O)N2CCC(c3cc(C(C)C)n[nH]3)CC2)c1C | inactive |
| COCCNC(=O)[C@@H]1C[C@H](Oc2ccccc2)CN1C(=O)C1(c2ccccc2)CC1 | inactive |
| CC(C)CN1C(=O)c2cccn2CC1C(=O)NC1CCS(=O)(=O)C1 (stereo unspecified) | inactive |
| COc1ccc(NC(=O)N[C@@H]2C=C[C@@H](c3c(C)nn(-c4ccc(C(C)(C)C)cc4)c3C)C2)cc1 | 31.6 µM (active) |
| CC(=O)N1CCCN(C(=O)C2CCCCN2Cc2ccc(-c3ccsc3)cc2)CC1 (stereo unspecified) | inactive |
| COC(=O)[C@H](CC1CCCCC1)NC(=O)[C@@H]1CN(C(=O)c2ccc(N(C)C)cc2)CCN1C(C)=O | inactive |
| c1ccc2c(CN3CCC[C@H]3c3nc(-c4ccnc(N5CCOCC5)c4)no3)c[nH]c2c1 | 89.1 µM (active) |
| O=C1Cc2c(-c3ccc(CO)cc3)n[nH]c2CN1CC1CCOCC1 | inactive |
| CCNC(=O)C1C(c2cccc(NC(=O)c3cccc(C)c3)c2)OC(=O)N1Cc1cccc(Cl)c1 (stereo unspecified) | 28.2 µM (active) |
| O=C(C1CCOC1)N1CCC(N(Cc2ccccc2)C2CCOCC2)CC1 (stereo unspecified) | 89.1 µM (active) |
| CC(=O)c1ccc(NC(=O)O[C@@H]2CO[C@H]3[C@@H]2OC[C@@H]3Nc2nccc(-c3ccco3)n2)cc1 | 22.4 µM (active) |
| CN(Cc1cccn1C)Cc1ccnn1C | 100 µM (active) |
| O=C(NCCc1ccccc1)NC1CCc2nn(CC3CC3)c(=O)n2CC1 (stereo unspecified) | inactive |
| Fc1ccccc1-c1n[nH]c2c1CN(Cc1cccc3c1OCO3)CC2 | 44.7 µM (active) |
| O=C(Cn1nc(-c2ccco2)ccc1=O)NC1CCCc2c1[nH]c1c(Cl)cccc21 (stereo unspecified) | inactive |
| COc1ccc(NC(=O)CCC2CCN(S(=O)(=O)c3ccc(C)cc3)CC2)cc1F | inactive |
| O=C(NCCc1ccccc1)C1CCCN1C(=O)c1cccc(-c2ccccn2)c1 (stereo unspecified) | inactive |

| Compound | Potency |
| --- | --- |
| c1ccc2sc(C3CCCN(Cc4cc5n(n4)CCNC5)C3)nc2c1 (stereo unspecified) | inactive |
| CN(C)CCNC(=O)c1nc2nc(-c3ccccc3)c(-c3cccc(F)c3)cc2n1C | 50.1 µM (active) |
| O=C(CC1CCN(C(=O)c2ccccc2)C1)NC1CC1 (stereo unspecified) | inactive |
| O=C(N[C@H]1CCN2C(=O)c3ccccc3NC(=O)[C@H]12)c1cccs1 | inactive |
| Cn1ncc2c(C(=O)Nc3cccc(C(F)(F)F)c3)cc(-c3cccc(C(F)(F)F)c3)nc21 | inactive |
| CC(C)S(=O)(=O)N1CCC(N2CC(OCC3CC3)C23CCCCC3)CC1 (stereo unspecified) | inactive |
| CCc1cc(=O)n(CC(=O)Nc2cc(OC)cc(OC)c2)c(N2CCOCC2)n1 | inactive |
| Cc1nn2c(c1-c1ccccc1C(C)C)N(C(=O)c1cnccn1)CCC2 | inactive |
| O=C(c1ccc2nccn2c1)N1CCOCC1 | inactive |
| COc1cc2c(cc1OC)C(CNC(=O)c1ccc(Cl)cc1)N(C(=O)Nc1ccccc1)CC2 (stereo unspecified) | inactive |
| Cc1ccc(-c2cc(N3CCC(CNC(=O)c4ccc(N(C)C)cc4)CC3)n[nH]2)cc1 | inactive |
| CC/C=C(\C)CN1CCC2(CC1)Cc1ccccc1CNC2=O | inactive |
| COc1ccc(CN2C[C@H]3CN(Cc4ccc(NC(C)=O)cc4)CCN3C2=O)cc1 | 89.1 µM (active) |
| CN(CCCNC1CCC2(CCNCC2)CC1)c1ccccc1 | 79.4 µM (active) |
| Cc1ncsc1C1N(C2CCN(C(=O)C3CC3)CC2)C(=O)C12CCCC2 (stereo unspecified) | inactive |
| Cn1cc(-c2ccsc2)c2nc(CN3CCNC(=O)C3)cn2c1=O | inactive |
| Cc1noc(C)c1S(=O)(=O)N1CCC(c2noc(-c3ccccn3)n2)C1 (stereo unspecified) | inactive |
| CC(C)c1noc(-c2cn(C3CCN(C(=O)c4ccc(N(C)C)cc4)C3)nn2)n1 (stereo unspecified) | 31.6 µM (active) |
| Cn1nc(-c2nncn2CC2CC2)c2c1CCN(C(=O)CC1CCCC1)C2 | inactive |
